Calls of active or inactive are those of the source.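 The calls were made as follows, unless noted: active = GFP response above 150% of the DMSO level; inconclusive = fewer than 70 events counted for a yeast strain; inactive = the rest.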
Legend:
[1] = RPL19A-GFP modulators, yeast TOR pathway, confirmation, cell-based, S. cerevisiae, flow cytometry, cherry picks, mother/daughter gates (AID 2270;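 active = GFP response below 50% of the DMSO control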); conditions: S. cerevisiae RPL19A-GFP strain, 3 h, at 10 µM, stronger effect = lower value, 100 = same GFP as DMSO wells
[2] = LAP4-GFP expression modulators in yeast, confirmation, cell-based, cherry picks, flow cytometry, mother/daughter gates (AID 2271;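 active = GFP response above 150% of the DMSO control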;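 also: ratio of sample to DMSO plate mean so 100% equals DMSO level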); conditions: S. cerevisiae LAP4-GFP strain, 3 h, at 10 µM, stronger effect = higher value, 100 means same as DMSO control
[3] = modulators of MEP2-GFP levels in yeast, confirmation, S. cerevisiae, flow cytometry GFP, cherry picks (AID 2272;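 active = GFP response above 150% of the DMSO control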;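 also: ratio of well signal to plate DMSO mean so 100% equals DMSO level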); conditions: S. cerevisiae MEP2-GFP strain, 3 h, at 10 µM, stronger effect = higher value
[4] = AGP1-GFP expression modulators, hit retest, confirmation, cell-based, flow cytometry, S. cerevisiae, cherry picks (AID 2273);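 also: median GFP channel fluorescence over the whole cell population gate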; conditions: S. cerevisiae AGP1-GFP strain, 3 h, at 10 µM
[5] = modulators of CIT2-GFP expression in yeast, confirmation, S. cerevisiae, GFP fusion, cherry picks, mother/daughter gates (AID 2274); conditions: S. cerevisiae CIT2-GFP strain, flow cytometry, 3 h, at 10 µM, stronger effect = higher value
[6] = inhibitors of CD8+ T cell-vesicle binding, pilot screen, LFA-1/ICAM-1 modulator project, MLPCN validation set, flow cytometry (AID 2523;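 active = response below a set limit, under 55% cells CD8-positive and vesicle-bound, and CD8 cells' 90th-percentile brightness under 279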;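 as to vesicle binding response: mean PE anti-B7-1 fluorescence of CD8+ cells relative to row control; 100% = QL9-loaded vesicles with DMSO vehicle in the same plate row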); conditions: 2C mouse CD8+ T cells, at 7 µM, stronger effect = lower value; double positive events: measured here: CD8+/vesicle+ event percentage
[7] = molecular target: Integrin beta-1 (Homo sapiens) + Integrin alpha-4 (Homo sapiens) (UniProt P13612+P05556); test: inhibition of HUTS-21 binding to VLA-4, pilot screen, VLA-4 allosteric modulator project, U937 cells, HUTS-21 mAb, flow cytometry, validation set (AID 2674;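 active = inhibition above 50%, about 3 SD of the validation set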;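 also: antibody binding induced by the VLA-4 ligand LDV present at three times its Kd; 0% = LDV ligand with antibody and no compound and 100% = antibody without LDV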); conditions: HUTS-21 LIBS mAb binding, at 6.7 µM, stronger effect = higher value, binding induced by LDV ligand
[8] = superoxide lowering in aged yeast cells, pilot screen, validation compound set (AID 2706;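 active = superoxide response below 65% of plate, a cut near 3 SD across the whole screen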;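 also: yeast exposed to compound for one week at 30 degrees C before staining; 100% = mean of all compound wells on the same plate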); conditions: S. cerevisiae aging, superoxide DHE fluorescence; at 10 µM, stronger effect = lower value
[9] = molecular target: Beta-adrenergic receptor kinase 1 (Homo sapiens) (UniProt P25098); test: GRK2 binders displacing RNA aptamer, biochemical, validation, human GRK2, bead flow cytometry (AID 488806;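 active = aptamer binding inhibition above 30%, about 3 SD of noise from non-fluorescent compounds; inactive = inhibition at or below 30%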); conditions: bead-bound GRK2, FAM-aptamer displacement, at 10 µM, stronger effect = higher value
[10] = molecular target: AP-2 complex subunit beta (Homo sapiens) (UniProt P63010); test: inhibitors of arrestin peptide binding to AP2, pilot screen, biochemical, validation set, GST-AP2 beads, flow cytometry (AID 504541;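 active = inhibition above 54%, about 3 SD of non-fluorescent compounds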;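 also: AP2 carries R879A mutation and is captured from E. coli lysate; bead-bound FITC arrestin peptide fluorescence measuring arrestin peptide binding to AP2; 0% = DMSO wells and 100% = excess unlabeled arrestin peptide control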); conditions: FITC arrestin peptide, at 10 µM, stronger effect = higher value, AP2 beta2 appendage fragment, R879A mutant
[11] = yeast V-ATPase proton transport modulators, S. cerevisiae, pHLuorin, HTS validation (AID 504600; in the data active = response above about 15%;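 also: plate controls were DMSO for no effect and reference compound for full effect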); conditions: S. cerevisiae pHLuorin cytosolic pH, at 10 µM, stronger effect = higher value
[12] = tested on: anti-desmoglein-3 scFv antibody binding to human DSG3; test: inhibitors of anti-DSG3 scFv binding to DSG3, pilot screen, biochemical, validation compound set, bead-based, flow cytometry (AID 588368;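 active = binding below the plate cutoff, the plate median minus 3 SD, with a reading above zero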;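 also: signal is the median channel fluorescence of bead-bound GFP antibody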); conditions: Protein G beads, DSG3-Fc, scFv-GFP binding, at 10 µM, stronger effect = lower value
[13] = inhibitors of fungal efflux pumps CDR1, CDR2, MDR1, pilot screen, validation compound set, multiplex, phenotypic (AID 588506;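 active = efflux inhibition above 0.42, the validation set average plus 4 SD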;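 also: Nile Red retained in cells so higher fluorescence means more efflux inhibition; 0 = negative control wells and 1 = enniatin B 25 µM full block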); conditions: S. cerevisiae pump-expressing triplex, Nile Red efflux flow cytometry; at 10 µM; stronger effect = higher value; the pumps come from Candida albicans
[14] = molecular target: ATP-binding cassette sub-family B member 6 (Homo sapiens) (UniProt Q9NP58); test: ABCB6 transporter inhibitors, pilot screen, K562-ABCB6 cells, flow cytometry, validation set (AID 588550;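 active = inhibition above the screen-wide mean plus 3 SD, about 51%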;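 also: 0% = DMSO wells and 100% = benzethonium chloride 70 µM positive control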); conditions: K562-ABCB6 porphyrin accumulation, 1 h, at 10 µM, stronger effect = higher value
[15] = promoters of myeloid differentiation in arrested cells, primary screen, cell-based, GFP/MAC1 double positive, flow cytometry, validation set (AID 588685;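 active = differentiation response of at least 50%, scaled between solvent and reference control, from cells with both markers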;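 also: compound exposure lasts four days before antibody staining and flow analysis; 0% = DMSO wells and 100% = 5 µM fulvestrant positive control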); conditions: ER-HoxA9 marrow cells, stronger effect = higher value, normalized: vehicle 0, fulvestrant 100
[16] = measured here: daughter cell gate
[17] = measured here: mother cell gate
[18] = measured here: daughter cell gate response
[19] = measured here: mother cell gate response

Sequence of Integrin beta-1 (Homo sapiens) + Integrin alpha-4 (Homo sapiens) (P05556 whole entry, looked up): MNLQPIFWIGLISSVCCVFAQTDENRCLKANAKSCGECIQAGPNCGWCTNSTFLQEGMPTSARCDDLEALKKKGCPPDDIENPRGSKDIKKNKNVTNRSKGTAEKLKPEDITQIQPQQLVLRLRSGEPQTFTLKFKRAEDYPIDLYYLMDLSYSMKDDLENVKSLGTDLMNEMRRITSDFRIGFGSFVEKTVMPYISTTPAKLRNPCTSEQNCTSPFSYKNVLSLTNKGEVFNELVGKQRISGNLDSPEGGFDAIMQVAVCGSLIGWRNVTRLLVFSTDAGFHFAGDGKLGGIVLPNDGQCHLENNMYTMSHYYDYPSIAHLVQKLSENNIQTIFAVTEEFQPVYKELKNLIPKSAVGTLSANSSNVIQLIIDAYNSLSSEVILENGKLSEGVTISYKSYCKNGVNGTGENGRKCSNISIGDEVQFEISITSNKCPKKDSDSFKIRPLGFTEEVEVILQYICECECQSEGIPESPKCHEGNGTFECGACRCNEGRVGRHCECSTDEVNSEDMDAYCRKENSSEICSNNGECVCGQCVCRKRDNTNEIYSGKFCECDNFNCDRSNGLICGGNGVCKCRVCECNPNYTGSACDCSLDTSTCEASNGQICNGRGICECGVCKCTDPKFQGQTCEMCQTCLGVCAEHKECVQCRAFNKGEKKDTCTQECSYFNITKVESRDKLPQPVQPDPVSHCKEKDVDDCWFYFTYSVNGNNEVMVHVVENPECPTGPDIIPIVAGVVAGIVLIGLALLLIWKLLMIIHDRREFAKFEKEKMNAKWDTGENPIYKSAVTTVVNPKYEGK
Sequence of Integrin beta-1 (Homo sapiens) + Integrin alpha-4 (Homo sapiens) (P13612 whole entry, looked up): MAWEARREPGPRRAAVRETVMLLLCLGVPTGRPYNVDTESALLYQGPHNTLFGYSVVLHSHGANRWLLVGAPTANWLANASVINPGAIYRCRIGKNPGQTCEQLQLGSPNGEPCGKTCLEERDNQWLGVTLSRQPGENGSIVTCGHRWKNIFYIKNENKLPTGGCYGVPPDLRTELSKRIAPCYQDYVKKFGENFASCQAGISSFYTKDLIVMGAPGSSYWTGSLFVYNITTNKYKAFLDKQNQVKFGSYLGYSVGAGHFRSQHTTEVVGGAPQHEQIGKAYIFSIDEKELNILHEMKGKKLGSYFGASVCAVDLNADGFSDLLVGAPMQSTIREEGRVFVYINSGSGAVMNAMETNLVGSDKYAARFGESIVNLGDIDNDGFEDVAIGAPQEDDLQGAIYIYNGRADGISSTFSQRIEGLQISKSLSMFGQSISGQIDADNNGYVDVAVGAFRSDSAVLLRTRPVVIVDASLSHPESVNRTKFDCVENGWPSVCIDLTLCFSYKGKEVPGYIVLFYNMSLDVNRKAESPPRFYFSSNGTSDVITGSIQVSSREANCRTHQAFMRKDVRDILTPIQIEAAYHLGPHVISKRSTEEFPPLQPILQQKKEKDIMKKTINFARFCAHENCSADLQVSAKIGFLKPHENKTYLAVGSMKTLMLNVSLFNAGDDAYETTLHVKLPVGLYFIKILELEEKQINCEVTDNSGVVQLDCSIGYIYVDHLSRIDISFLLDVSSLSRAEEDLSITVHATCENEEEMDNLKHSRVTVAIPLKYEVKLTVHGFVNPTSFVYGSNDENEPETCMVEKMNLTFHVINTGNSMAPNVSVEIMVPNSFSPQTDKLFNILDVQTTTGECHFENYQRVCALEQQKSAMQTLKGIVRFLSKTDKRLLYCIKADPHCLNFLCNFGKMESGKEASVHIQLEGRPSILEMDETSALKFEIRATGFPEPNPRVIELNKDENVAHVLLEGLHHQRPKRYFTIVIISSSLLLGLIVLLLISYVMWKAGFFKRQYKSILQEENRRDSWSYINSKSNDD
Sequence of AP-2 complex subunit beta (Homo sapiens) (P63010 whole entry, looked up, the tested form may be a part, one chain of several): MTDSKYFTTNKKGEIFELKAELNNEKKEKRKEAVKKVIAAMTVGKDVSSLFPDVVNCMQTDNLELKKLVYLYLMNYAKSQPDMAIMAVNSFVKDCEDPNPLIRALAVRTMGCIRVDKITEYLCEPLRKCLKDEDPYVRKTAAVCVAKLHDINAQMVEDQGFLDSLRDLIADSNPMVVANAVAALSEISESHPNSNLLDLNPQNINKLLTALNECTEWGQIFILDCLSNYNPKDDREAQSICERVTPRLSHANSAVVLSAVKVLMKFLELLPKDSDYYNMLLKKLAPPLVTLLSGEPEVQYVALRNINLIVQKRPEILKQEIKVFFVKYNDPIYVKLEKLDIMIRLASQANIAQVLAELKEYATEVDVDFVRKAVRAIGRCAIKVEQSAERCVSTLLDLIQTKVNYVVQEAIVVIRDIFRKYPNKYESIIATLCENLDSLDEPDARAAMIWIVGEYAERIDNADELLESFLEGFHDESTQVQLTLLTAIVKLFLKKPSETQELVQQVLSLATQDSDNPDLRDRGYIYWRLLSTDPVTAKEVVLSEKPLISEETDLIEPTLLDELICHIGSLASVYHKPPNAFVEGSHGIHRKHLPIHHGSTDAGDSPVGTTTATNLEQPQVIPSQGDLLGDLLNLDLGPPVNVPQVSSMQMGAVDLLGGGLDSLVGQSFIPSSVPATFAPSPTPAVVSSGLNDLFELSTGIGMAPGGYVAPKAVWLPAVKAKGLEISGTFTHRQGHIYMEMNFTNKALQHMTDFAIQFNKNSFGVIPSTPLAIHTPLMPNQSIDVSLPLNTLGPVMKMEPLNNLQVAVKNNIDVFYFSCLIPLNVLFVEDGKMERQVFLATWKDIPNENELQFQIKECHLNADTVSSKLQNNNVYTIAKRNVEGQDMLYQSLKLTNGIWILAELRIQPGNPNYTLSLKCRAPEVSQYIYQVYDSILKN
Sequence of Beta-adrenergic receptor kinase 1 (Homo sapiens) (P25098 whole entry, looked up): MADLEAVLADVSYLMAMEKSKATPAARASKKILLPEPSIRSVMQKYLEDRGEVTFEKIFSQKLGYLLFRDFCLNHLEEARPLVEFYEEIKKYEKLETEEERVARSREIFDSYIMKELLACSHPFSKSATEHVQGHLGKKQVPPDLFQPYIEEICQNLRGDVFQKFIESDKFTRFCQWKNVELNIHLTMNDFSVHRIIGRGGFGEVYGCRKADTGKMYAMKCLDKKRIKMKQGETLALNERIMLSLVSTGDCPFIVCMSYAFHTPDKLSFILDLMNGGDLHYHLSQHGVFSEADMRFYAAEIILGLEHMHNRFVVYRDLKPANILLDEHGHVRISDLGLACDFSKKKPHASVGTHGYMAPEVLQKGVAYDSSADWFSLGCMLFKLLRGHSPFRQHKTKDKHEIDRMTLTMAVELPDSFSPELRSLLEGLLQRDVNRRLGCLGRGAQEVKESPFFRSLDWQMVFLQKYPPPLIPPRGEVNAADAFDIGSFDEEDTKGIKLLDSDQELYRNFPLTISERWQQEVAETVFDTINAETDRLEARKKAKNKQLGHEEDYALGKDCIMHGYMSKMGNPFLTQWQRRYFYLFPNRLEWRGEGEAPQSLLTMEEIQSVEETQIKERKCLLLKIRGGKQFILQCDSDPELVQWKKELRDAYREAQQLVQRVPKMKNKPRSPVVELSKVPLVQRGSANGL
Sequence of ATP-binding cassette sub-family B member 6 (Homo sapiens) (Q9NP58 whole entry, looked up): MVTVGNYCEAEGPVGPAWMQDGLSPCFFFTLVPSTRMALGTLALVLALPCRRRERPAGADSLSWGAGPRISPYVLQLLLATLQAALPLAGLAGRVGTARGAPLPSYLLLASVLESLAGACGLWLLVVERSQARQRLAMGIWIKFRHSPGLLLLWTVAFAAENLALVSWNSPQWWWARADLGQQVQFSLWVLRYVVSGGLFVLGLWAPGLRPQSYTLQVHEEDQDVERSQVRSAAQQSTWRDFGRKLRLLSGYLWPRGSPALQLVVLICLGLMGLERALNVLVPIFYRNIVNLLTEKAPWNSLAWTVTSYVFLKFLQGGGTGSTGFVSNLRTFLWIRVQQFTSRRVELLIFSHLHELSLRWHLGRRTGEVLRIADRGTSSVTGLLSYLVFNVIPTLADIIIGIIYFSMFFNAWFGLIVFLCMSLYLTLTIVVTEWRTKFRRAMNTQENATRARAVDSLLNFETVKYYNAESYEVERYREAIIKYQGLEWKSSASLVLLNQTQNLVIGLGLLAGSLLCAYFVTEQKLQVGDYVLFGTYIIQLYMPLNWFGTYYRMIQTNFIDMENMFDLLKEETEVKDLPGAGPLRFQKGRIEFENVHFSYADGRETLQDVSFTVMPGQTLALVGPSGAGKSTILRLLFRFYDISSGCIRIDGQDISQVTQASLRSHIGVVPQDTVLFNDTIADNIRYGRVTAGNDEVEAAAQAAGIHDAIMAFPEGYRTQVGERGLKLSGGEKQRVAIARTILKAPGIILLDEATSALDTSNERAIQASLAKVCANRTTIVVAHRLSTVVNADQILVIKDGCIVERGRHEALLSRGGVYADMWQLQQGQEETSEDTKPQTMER

## CCOC(=O)CCS(=O)(=O)c1nc(-c2ccccc2)cc(C(F)(F)F)n1
[1]
  GFP response vs DMSO: 98.8% (inactive)
[1]; [16]
  GFP response vs DMSO: 102%
[1]; [17]
  GFP response vs DMSO: 93.5%
[2]
  GFP response relative to DMSO: 164% (active)
[2]; [18]
  GFP response relative to DMSO: 153%
[2]; [19]
  GFP response relative to DMSO: 170%
[3]
  GFP response vs DMSO: 146% (inactive)
[4]
  GFP response, % of DMSO: 127% (inactive)
[5]
  GFP response, % of DMSO: 100% (inactive)
[5]; [16]
  GFP response, % of DMSO: 106%
[5]; [17]
  GFP response, % of DMSO: 92.3%

## O=C(O)Cc1ccc2ccc3ccccc3c2c1
[1]
  GFP response vs DMSO: 96.8% (inactive)
[1]; [16]
  GFP response vs DMSO: 92.8%
[1]; [17]
  GFP response vs DMSO: 97.8%
[2]
  GFP response relative to DMSO: 106% (inactive)
[2]; [18]
  GFP response relative to DMSO: 105%
[2]; [19]
  GFP response relative to DMSO: 105%
[3]
  GFP response vs DMSO: 102% (inactive)
[4]
  GFP response, % of DMSO: 96.1% (inactive)
[5]
  GFP response, % of DMSO: 104% (inactive)
[5]; [16]
  GFP response, % of DMSO: 99.7%
[5]; [17]
  GFP response, % of DMSO: 104%

## O=C(N/N=C/c1ccccn1)c1sc2ccccc2c1Cl
[1]
  GFP response vs DMSO: 103% (inactive)
[1]; [16]
  GFP response vs DMSO: 94%
[1]; [17]
  GFP response vs DMSO: 103%
[2]
  GFP response relative to DMSO: 118% (inactive)
[2]; [18]
  GFP response relative to DMSO: 114%
[2]; [19]
  GFP response relative to DMSO: 126%
[3]
  GFP response vs DMSO: 114% (inactive)
[4]
  GFP response, % of DMSO: 99.3% (inactive)
[5]
  GFP response, % of DMSO: 84.7% (inactive)
[5]; [16]
  GFP response, % of DMSO: 88.9%
[5]; [17]
  GFP response, % of DMSO: 82.8%

## CCCCC(=O)O[C@]1(C(=O)CO)CC[C@H]2[C@@H]3CCC4=CC(=O)CC[C@]4(C)[C@H]3[C@@H](O)C[C@@]21C
[6]
  double positive events: 62.4%
  vesicle binding response: 271% (inactive)
[7]
  inhibition: 4.42% (inactive)
[8]
  superoxide response (% of plate): 83.1% (inactive)
[9]
  aptamer binding inhibition: 2% (inactive)
[10]
  inhibition: -7.47% (inactive)
[11]
  response: -1.11% (inactive)
[12]
  binding (% of control): 101% (inactive)
[13]
  efflux inhibition (fraction of control): 0.1 (inactive)
[14]
  inhibition: 9% (inactive)
[15]
  differentiation response: -6.66% (inactive)

Reference: PubChem BioAssay
